The text below walks through data of PubChem BioAssay (NCI).

Holding throughout (assay): NCI-60 one-dose screen, 48 h (100 = growth as untreated, 0 = no growth, -100 = all killed)
Details in all cases: 10 µM unless noted

Assay [1] concerns RPMI-8226 leukemia.
Assay [2] concerns OVCAR-8 ovarian.
Assay [3] deals with OVCAR-5 ovarian.
Assay [4] concerns OVCAR-4 ovarian.
Assay [5] deals with SK-OV-3 ovarian.
Assay [6] has as its system IGROV1 ovarian.
Assay [7] concerns OVCAR-3 ovarian.
Assay [8] concerns HS 578T breast.
Assay [9] relates to NCI/ADR-RES ovarian.
The subject of assay [10] is T-47D breast.
Assay [11] has as its system MDA-MB-435 melanoma.
Assay [12] has as its system SW-620 colon.
Assay [13] deals with MCF7 breast.
The test system of assay [14] is HCT-116 colon.
Assay [15] deals with HCC-2998 colon.
The test system of assay [16] is KM12 colon.
In assay [17] the test system is BT-549 breast.

About 83,000 compounds went through this panel and 20% of them were active in at least one assay; those are over-represented in the sample as a whole.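 Step 1: grow cells in 96-well plates. Step 2: add test compound at a single concentration. Step 3: incubate 48 h. Step 4: record percent growth.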 Unmarked numbers belong to inactive results. Active and inactive are the calls of the source. How the source made its calls: active means growth percent below 10; inactive means the rest.

On to `CCCCCCCCCC(C)NC(=O)CCl` (stereo unspecified), for which the growth in assay [1] was 97.6%; in assay [2], 88.3%; in [3], 107%; in assay [4] it was 89.4%; in [5], 103%; in assay [6], 25.6%. Further, the growth is 89.3% in assay [7]; 102% in assay [8]; 101% in assay [9]; 82.6% in assay [10]; 96.3% in assay [11]; 103% in [12]. The growth in assay [13] was 86.2%; in [14] it was 95.7%; in assay [15], 103%; in [16], 101%.
Take `COc1ccc(-c2nc(SCC(C)C)nc(Nc3ccc(C(=O)O)cc3)c2C#N)cc1`: the growth was 60.8% in assay [1]; 97.1% in assay [2]; 104% in [3]; 87.1% in [4]; 113% in [5]; 109% in assay [6]. Besides, the growth was 86.6% in assay [7]; 99.1% in assay [8]; 94.6% in assay [9]; 87.3% in [10]; 85.6% in assay [17]; 99.5% in assay [11]. The growth was 102% in [12], 67.2% in [13], 85.1% in [14] and 91.8% in assay [16].
As to `N#Cc1c(N)nc(Nc2nc3ccccc3[nH]2)nc1-c1ccc(Cl)cc1`, the growth in assay [1] was 94.4%; in [2] it was 102%; in assay [3], 107%; in [4], 116%; in assay [5], 88.4%; in [6], 98.7%. Besides, the growth in [7] is 127%; in assay [8], 145%; in [9] it was 107%; in [10], 93.8%; in assay [11], 106%; in [12] it was 117%. In addition, the growth was 86.9% in assay [13], 109% in assay [14] and 109% in [16].
Turning to `CCCCCCCCC(=O)Nc1ccc(O)cc1`, the growth in assay [1] is 82.3%; in assay [2], 95%; in [3], 106%; in [4], 95.3%; in assay [5], 100%; in assay [6] it was 93.7%. Moreover, the growth in assay [7] was 102%; in [8], 103%; in assay [9], 82.9%; in assay [10], 88.7%; in [17] it was 80.5%; in [11], 98.3%. In addition, the growth in [12] is 103%; in assay [13], 97.9%; in assay [14], 101%; in assay [15], 83.7%; in assay [16] it was 90.9%.
With `O=C(O)/C(Br)=C/c1c[nH]c2ccc(Br)cc12`, the growth was 114% in assay [1]; 106% in assay [2]; 90.6% in assay [3]; 59.7% in [4]; 171% in assay [5]; 98.2% in assay [6]. In addition, the growth was 105% in assay [7]; 105% in assay [8]; 102% in assay [9]; 184% in assay [10]; 117% in [11]; 110% in assay [12]. Moreover, the growth in assay [13] was 137%; in [14] it was 98.2%; in assay [15] it was 94.2%; in [16], 103%.
Regarding `O=C(Nc1ccccc1)Nc1ccc(Nc2ncnc3sc4c(c23)CCCC4)cc1`, the growth was 99.3% in [1]; 107% in [2]; 119% in assay [3]; 107% in assay [4]; 99.6% in [5]; 107% in assay [6]. In addition, the growth in [7] is 103%; in [8], 85.3%; in assay [9], 107%; in assay [10], 101%; in assay [11] it was 112%; in assay [12], 106%. The growth was 96.2% in assay [13], 115% in assay [14], 95.4% in assay [15] and 102% in [16].
As for `COC(=O)[C@@H]1[C@H](O)[C@H](C)[C@H](O)[C@H](C)/C=C\C=C(C)C(=O)Nc2c(C)c(OC(C)=O)c3c(c2O)C(=O)C(C)=C2OCOC(=C23)C(C)=C[C@@](C)(O)[C@H](O)[C@@H](C)[C@H]1OC(C)=O`, the growth is 97.8% in [1]; 104% in [2]; 108% in [3]; 96.4% in assay [4]; 109% in assay [5]; 3.5% (active) in assay [6]. Also, the growth is 137% in assay [7]; 127% in assay [8]; 114% in [9]; 118% in assay [10]; 122% in assay [11]; 117% in assay [12]. The growth in assay [13] is 104%; in assay [14], 55.8%; in [15] it was 118%; in [16], 119%.
With `Nc1ccc(N=Nc2ccccc2)c2cc(S(=O)(=O)O)ccc12`, the growth was 103% in assay [1]; 96.5% in assay [2]; 107% in assay [3]; 107% in assay [4]; 97.8% in assay [5]; 108% in assay [6]. The growth in assay [7] was 108%; in [8], 104%; in assay [9], 101%; in assay [10] it was 97%; in assay [17] it was 114%; in assay [11], 108%. Further, the growth in [12] is 106%; in [14], 104%; in assay [15], 103%; in assay [16], 103%.
Take `Nc1cc(N)c2nc(-c3ccccc3)c(NCCc3ccc(Cl)c(Cl)c3)nc2c1`: the growth was -60.6% (active) in [1]; -90.6% (active) in assay [2]; -76.9% (active) in assay [3]; -85.5% (active) in [4]; -80.7% (active) in assay [5]; -77.8% (active) in assay [6]. The growth in [7] was -91.2% (active); in [8], -22.7% (active); in assay [9], -54.3% (active); in assay [17], -70.4% (active); in assay [11], -88.2% (active); in [12], -86.7% (active). Also, the growth in assay [13] was -2.91% (active); in assay [14] it was -90.8% (active); in [15], -94.9% (active); in assay [16] it was -83.4% (active).
For `COc1ccc(C(=O)N2N=C(c3ccc(Br)cc3)CC2c2cn(-c3ccccc3)nc2-c2ccccc2)cc1` (stereo unspecified), the growth is 67.9% in assay [1]; 31.5% in assay [2]; 101% in [3]; 67.5% in [4]; 76.6% in assay [5]; 85.2% in [6]. Besides, the growth is 53.4% in [7]; 85.2% in assay [8]; 41.5% in [9]; 61.1% in assay [10]; 87.7% in [17]; 48.6% in assay [11]. The growth in assay [12] is 29.6%; in assay [13] it was 33.8%; in assay [14] it was -23.3% (active); in assay [15] it was 55.9%; in assay [16], 55.6%.
